Shown are actives, neighbours in structure and some others; about 0.38% of the full set was active somewhere.
HRas wt GTP: modulators of GTP binding to HRas wildtype, primary screen, biochemical, bead-based flow cytometry, multiplex | GST-Ras wt beads, Bodipy-FL-GTP binding; actives lie on both sides | actives 0.14% (n = 190,000) | GTPase HRas (Homo sapiens), P01112 | GTP binding activity, % at 10 µM;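 active = GTP binding activity at least 20% away from the 100% baseline, either lowered as inhibitor or raised as activator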;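 also: 0% = unlabeled GTP competition control and 100% = no-compound control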
Target sequence (P01112 whole entry, looked up): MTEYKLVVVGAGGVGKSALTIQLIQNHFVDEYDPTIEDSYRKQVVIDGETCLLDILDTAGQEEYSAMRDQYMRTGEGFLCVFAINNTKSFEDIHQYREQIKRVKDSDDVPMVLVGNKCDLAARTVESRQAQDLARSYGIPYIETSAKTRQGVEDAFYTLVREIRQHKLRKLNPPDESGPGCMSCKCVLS
Rab7 wt GTP bind: modulators of GTP binding to Rab7, primary screen, biochemical, wildtype, multiplex bead flow cytometry | Rab7 GTPase wild type (dog), Bodipy-FL-GTP binding | GST-Rab7 beads, fluorescent GTP binding; actives lie on both sides; untreated = 100%, excess cold GTP = 0% | GTP binding activity (percent of control), % at 10 µM | actives 0.055% (n = 190,000);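 active = fluorescent GTP binding to Rab7 beads changed by at least 20 points from the 100% baseline, either direction, mostly lower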;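 also: median green fluorescence of bound Bodipy-FL-GTP per Rab7 bead population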
Rac1 wt GTP bind: wildtype Rac1 GTP binding modulators, primary screen, biochemical, GST-Rac1 beads, flow cytometry, multiplex | fluorescent GTP binding; actives lie on both sides; 0 = cold GTP competed, 100 = untreated | AID 757, 2007 | Ras-related C3 botulinum toxin substrate 1 (Homo sapiens), P63000 | GTP binding activity (% of control), % at 10 µM | actives 0.27% (n = 190,000);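 active = GTP binding activity at least 20 points away from the 100% control level, either lower or higher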
Rac1 mut GTP: GTP binding modulators of activated mutant Rac1, primary screen, biochemical, bead-based flow cytometry, multiplex, fluorescent GTP; Ras-related C3 botulinum toxin substrate 1 (Homo sapiens), P63000; AID 764, 2007; GST-Rac1 activated beads; actives lie on both sides; 100% means binding = to untreated wells; actives 0.11% (n = 190,000); percent activity (GTP binding), % at 10 µM;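 active = GTP binding at least 20 percentage points away from the 100% baseline, in either direction, so actives lie on both sides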
Rab2 wt GTP: modulators of GTP binding to Rab2A wildtype, primary screen, biochemical, dog, bead-based flow cytometry, multiplex; Ras-related protein Rab-2A (Canis lupus familiaris), P61105; GST-Rab2 wt beads, Bodipy-GTP binding; GTP binding activity, % at 10 µM; actives 0.19% (n = 190,000); AID 760, 2007;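 active = GTP binding activity at least 20 points away from 100%, either lowered or raised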;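 also: 0% = beads with excess unlabeled GTP and 100% = no-compound control corrected for plate trend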
Cdc42 wt GTP: modulators of GTP binding to wildtype Cdc42, primary screen, biochemical, multiplex bead flow cytometry, Bodipy-GTP; GST-Cdc42 beads; actives lie on both sides; actives 0.2% (n = 190,000); percent activity (GTP binding), % at 10 µM;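 active = percent activity GTP binding at least 20 points away from the 100% baseline, either down as inhibitor or up as activator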;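 also: median bead fluorescence of bound Bodipy-FL-GTP at 100 nM; 0% = excess unlabeled GTP control and 100% = no compound control; below 100% means less GTP binding so inhibitor and above means activator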
Target sequence (P60953 whole entry, looked up): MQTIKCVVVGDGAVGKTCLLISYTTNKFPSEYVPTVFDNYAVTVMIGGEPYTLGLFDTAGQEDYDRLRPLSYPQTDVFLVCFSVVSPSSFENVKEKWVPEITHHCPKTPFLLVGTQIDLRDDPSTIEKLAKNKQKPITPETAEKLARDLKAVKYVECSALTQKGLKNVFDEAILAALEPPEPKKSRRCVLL
The depositor's hits bear a star; [ ] = remark or other dose.

SMILES | HRas wt GTP | Rab7 wt GTP bind | Rac1 wt GTP bind | Rac1 mut GTP | Rab2 wt GTP | Cdc42 wt GTP
CN(C)S(=O)(=O)c1ccc(C(=O)NNc2nc(-c3ccccc3)c3cc(Br)ccc3n2)cc1 | 83 | 90 | 78* | 88 | 82 | 85
COc1cccc(-c2cc(C(F)(F)F)c(C#N)c(=O)[nH]2)c1 | 83 | 85 | 80 | 77* | 78* | 81
O=c1cc(N2CCCC2)c2ccccc2o1 | 101 | 100 | 104 | 100 | 101 | 104
CCOC(=O)c1c(NC(=O)CSc2nnc(Cc3ccccc3)o2)sc(C(C)=O)c1C | 103 | 96 | 102 | 99 | 103 | 103
CC(=O)NC(Cc1cccc(F)c1)C(=O)NC1CCN(c2nnnn2-c2ccccc2)CC1 (stereo unspecified) | 96 | 92 | 97 | 97 | 97 | 99
COc1ccc(C2=NN(C(C#N)c3ccc(OC)cc3)C(c3ccccc3)C2)cc1 (stereo unspecified) | 102 | 101 | 105 | 100 | 101 | 102
COc1ccc(C(=O)OCC(=O)Nc2nc3c(F)c(F)c(F)cc3s2)cc1OC | 97 | 102 | 98 | 93 | 98 | 97
Cc1ccc(O)c(N=Cc2cc(Cc3ccccc3)cc([N+](=O)[O-])c2O)c1 | 82 | 79* | 77* | 68* | 74* | 76*
Cc1ccc(-c2cn3cccc(C)c3n2)cc1 | 112 | 120*[activator] | 108 | 107 | 118 | 109
O=C(CN1C(=O)C2CC=CCC2C1=O)Nc1ccc(S(=O)(=O)N2CCOCC2)cc1 (stereo unspecified) | 94 | 96 | 92 | 94 | 98 | 92
CN(Cc1cnn(C)c1)S(=O)(=O)c1cccc([N+](=O)[O-])c1 | 87 | 91 | 83 | 88 | 90 | 89
CCOC(=O)c1sc(NC(=O)C2CCC2)cc1C | 96 | 97 | 101 | 100 | 94 | 95
Cc1ccccc1NC(=O)C1CCCN(S(=O)(=O)c2cccc3cccnc23)C1 (stereo unspecified) | 100 | 101 | 103 | 100 | 97 | 98
Cc1ccc(C)c(CSc2ncccc2C(=O)O)c1 | 113 | 114 | 144*[activator] | 126*[activator] | 114 | 132*[activator]
Cc1ccc2c(c1)c1nnc(SCC(=O)Nc3ccccc3C(F)(F)F)nc1n2CC(=O)O | 91 | 94 | 86 | 91 | 89 | 90
CCOC(=O)c1cnc2nc(C)nn2c1N | 97 | 100 | 95 | 95 | 99 | 92
Cc1ccc(-n2c(=O)[nH]c3c(oc4ccccc43)c2=O)cc1 | 112 | 106 | 135*[activator] | 107 | 117 | 114
COc1ccc(CCn2c(C(C)C)nc3c(c(=O)c4ccccc4n3C)c2=O)cc1 | 85 | 96 | 91 | 95 | 77* | 99
CCOC(=O)Cc1csc(NC(=O)CSc2nc(-c3ccccc3)c(C#N)c(=O)[nH]2)n1 | 84 | 86 | 88 | 79* | 85 | 84
Cc1nnnn1CC(=O)Nc1cccc([N+](=O)[O-])c1 | 100 | 104 | 104 | 97 | 101 | 96
CCOC(=O)c1nc(Nc2ccc(C(C)=O)cc2)c2ccccc2n1 | 84 | 96 | 78* | 88 | 86 | 83
CCCCn1c(O)c(N=NC(=O)c2ccccc2NS(=O)(=O)c2cccs2)c2ccccc21 | 86 | 91 | 81 | 78* | 81 | 82
COc1ccc(-c2cc(=O)c3c(O)c(OC)c(O)cc3o2)cc1 | 88 | 100 | 85 | 90 | 88 | 86
COc1ccc(/C=N/NC(=O)c2ccncc2)cc1Cn1nc([N+](=O)[O-])c(Br)c1C | 74* | 97 | 76* | 83 | 68* | 65*
CC1CCCN(c2ccc3nc4ccccc4c(=O)n3n2)C1 (stereo unspecified) | 80 | 96 | 78* | 87 | 81 | 84
SMILES | HRas wt GTP | Rab7 wt GTP bind | Rac1 wt GTP bind | Rac1 mut GTP | Rab2 wt GTP | Cdc42 wt GTP
O=C(N/N=C/c1c(O)n(-c2ccccc2Cl)c(=O)c2ccccc12)c1cccnc1 | 93 | 94 | 94 | 94 | 93 | 91
COc1ccc(N=C2NC(=O)/C(=C/c3ccc(O)c(OC)c3)S2)cc1 | 92 | 100 | 90 | 95 | 93 | 96
O=C1c2ccccc2-c2onc3ccc(Oc4ccccc4)c1c23 | 81 | 88 | 79* | 68* | 79* | 78*
Cc1ccc2c(c1)c1nnc(SCC(=O)N3CCCc4ccccc43)nc1n2CC(=O)O | 67* | 84 | 66* | 82 | 66* | 64*
CS(=O)(=O)N1CCN(C(=O)C2c3ccccc3Oc3ccccc32)CC1 | 111 | 103 | 121*[activator] | 102 | 112 | 116
O=C(O)CSc1ncccc1C(=O)O | 102 | 98 | 103 | 101 | 99 | 104
Cn1c(CNC(=O)c2ccco2)nnc1SCC(=O)Nc1c(F)cc(F)cc1Br | 100 | 103 | 99 | 97 | 98 | 97
CCOc1ccc(C2=Nn3c(nnc3-c3ccco3)SC2)cc1 | 77* | 89 | 82 | 84 | 76* | 77*
CCCCOc1ccc2c(c1)/C(=C(\C(Cl)=C(Cl)Cl)[N+](=O)[O-])N2 | 96 | 96 | 99 | 97 | 95 | 97
Cn1c(O)c(N=NC(=O)c2ccccc2O)c2ccccc21 | 94 | 98 | 96 | 93 | 92 | 93
O=C(CNC(=O)Cc1ccccc1)N=Nc1c(O)n(Cc2ccc3c(c2)OCO3)c2ccccc12 | 84 | 90 | 78* | 88 | 78* | 90
COc1ccc(-c2cc(C(F)(F)F)nc(S(=O)(=O)CCCC(=O)Nc3cccnc3Cl)n2)cc1OC | 92 | 102 | 94 | 95 | 96 | 92
Cc1ccc(S(=O)(=O)/N=C(\N)Nc2nc(C)c3ccccc3n2)cc1 | 96 | 100 | 95 | 98 | 94 | 92
COc1ccc(-c2cc(=O)c(C(=O)c3ccc(C)cc3)n[nH]2)cc1 | 100 | 110 | 121*[activator] | 105 | 99 | 95
CCN(CC)c1ccc(-c2nn3c(-c4cccnc4)nnc3s2)cc1 | 73* | 88 | 83 | 84 | 73* | 72*
COc1cc(/C=C2/SC(=Nc3ccc(O)cc3)NC2=O)cc(OC)c1O | 74* | 86 | 59* | 79* | 70* | 69*

Source: PubChem BioAssay
